HP1b binding inh – blocks HP1-beta chromodomain binding to methylated histone tails; P83916; AlphaScreen HP1-beta / biotin-H3K9me3 peptide binding; AID 540317; Potency, µM (series often up to 114 µM), most hits filed as inhibitors; hit rate 0.56% among 390,000; further: nearly all actives have a fitted effect of over 70% in size
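AlphaScreen: HP1-beta (50 nM) preformed 30 min with biotin-H3(1-18)K9me3 peptide (50 nM) in PBS pH 7.4, 0.01% Tween-20. Compound added for 30 min at RT, then streptavidin donor/nickel chelate acceptor beads (10 ug/mL) for 30 min.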
JMJD2E inh – JMJD2E (human) inhibition. B2RXH2. JMJD2E catalytic domain, FDH-coupled NADH fluorescence (FDH is formaldehyde dehydrogenase). Potency, µM (doses to about 57.1 µM), hits mostly inhibitors. hit rate 1.6% among 230,000; active means well fitted inhibition curve with a large enough effect, not every such curve was filed as active; inconclusive means small, poorly fitted or top-dose-only effect, or another doubt; inactive means no such curve, though single readings can be large or run the other way; further: nearly all actives have a fitted effect of over 50% in size
L3MBTL1 block – blocks human L3MBTL1 | hit rate 0.66% among 230,000 | AID 485360 | Potency, µM (series often up to 57.1 µM), actives largely listed as inhibitors | Q9Y468 | AlphaScreen L3MBTL1–H3K9me1 peptide binding; further: nearly all actives have a fitted effect of over 60% in size
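Read-out is AlphaScreen signal from streptavidin donor and nickel chelate acceptor beads (10 ug/mL final each) bridging L3MBTL1 (50 nM) and biotinylated K9-monomethylated H3(1-15) peptide (75 nM), after 30 min compound exposure at room temperature.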
PI5P4Ka inh – blocks human PI5P4K alpha kinase activity; P48426; PI5P4Kalpha enzyme, ADP-Glo luminescence, 60 min; active compounds read low; max response, %; hit rate 1.2% among 330,000; active means max response of -50% or lower; inconclusive means between -30% and -50%; inactive means -30% or higher; further: value at the top dose of about 77 µM
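Luminescence from ADP-Glo served as readout of PI5P4Kalpha activity in a qHTS format. Reaction: enzyme, substrate, compound, ATP at 5 microM final, 60 min at RT.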
BAZ2B inh – blocks human BAZ2B. AlphaScreen BAZ2B-H3K14Ac peptide displacement. Potency, µM (top dose mostly 114 µM), usual class: inhibitors. hit rate 4.4% among 360,000. AID 504333; further: nearly all actives have a fitted effect of over 60% in size
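In this displacement format the biotinylated H3(5-23) peptide acetylated at Lys14 serves as ligand at 50 nM, with BAZ2B at 50 nM in PBS pH 7.4 containing 0.01% Tween-20. Donor and acceptor beads are 10 ug/mL final.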
JMJD2A Tudor inh – JMJD2A Tudor domain (human) inhibition | O75164 | AlphaScreen JMJD2A-Tudor / H3K4me3 peptide binding | Potency, µM (titrated, usually from 114 µM), hits mostly inhibitors | hit rate 4.4% among 390,000; further: nearly all actives have a fitted effect of over 50% in size
Target sequence (O75164 whole entry, looked up, the tested form may be a part): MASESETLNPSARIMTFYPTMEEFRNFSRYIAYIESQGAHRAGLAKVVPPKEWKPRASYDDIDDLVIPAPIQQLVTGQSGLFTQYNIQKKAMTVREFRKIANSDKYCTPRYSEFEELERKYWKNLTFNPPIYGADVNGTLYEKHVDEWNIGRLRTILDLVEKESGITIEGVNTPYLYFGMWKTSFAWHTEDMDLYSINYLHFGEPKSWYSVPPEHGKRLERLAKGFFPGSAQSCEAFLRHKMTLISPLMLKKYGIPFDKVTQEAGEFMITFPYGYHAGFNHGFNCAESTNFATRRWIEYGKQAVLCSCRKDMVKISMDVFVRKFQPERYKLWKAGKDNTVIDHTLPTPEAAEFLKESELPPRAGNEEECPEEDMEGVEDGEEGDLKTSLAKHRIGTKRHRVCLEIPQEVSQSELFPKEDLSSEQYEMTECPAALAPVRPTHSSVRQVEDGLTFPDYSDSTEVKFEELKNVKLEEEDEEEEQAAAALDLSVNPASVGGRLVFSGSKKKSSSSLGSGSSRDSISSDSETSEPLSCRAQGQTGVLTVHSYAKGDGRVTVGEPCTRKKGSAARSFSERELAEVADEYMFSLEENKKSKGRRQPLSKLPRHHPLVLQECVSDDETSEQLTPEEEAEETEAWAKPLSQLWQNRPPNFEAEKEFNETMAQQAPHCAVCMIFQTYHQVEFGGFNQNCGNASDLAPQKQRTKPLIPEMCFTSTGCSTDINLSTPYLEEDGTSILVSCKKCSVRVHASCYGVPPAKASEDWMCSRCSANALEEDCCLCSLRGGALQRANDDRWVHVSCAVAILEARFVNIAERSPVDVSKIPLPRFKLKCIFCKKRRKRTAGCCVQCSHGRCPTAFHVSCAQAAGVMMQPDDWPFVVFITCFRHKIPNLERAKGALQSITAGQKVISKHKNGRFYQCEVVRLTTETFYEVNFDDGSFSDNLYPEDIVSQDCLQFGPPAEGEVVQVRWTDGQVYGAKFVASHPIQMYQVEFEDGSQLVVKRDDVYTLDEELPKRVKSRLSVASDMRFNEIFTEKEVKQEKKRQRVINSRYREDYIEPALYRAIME
Of the large screens only hits and unclear results are named; the others gave an inactive call; ! = not confirmed by another sample. In the library only some 5.7% were active in any assay of this set; here they are far more common. Unless noted, the call rests on the fitted dose curve; in most records, active means well fitted inhibition curve with a large enough effect; inconclusive means small, poorly fitted or top-dose-only effect; inactive means no such curve, though single readings can be large or run the other way.

CCN(CC)S(=O)(=O)c1ccc(NCCCn2ccnc2)c([N+](=O)[O-])c1	BAZ2B inh inconclusive (no result: JMJD2E inh, L3MBTL1 block)
O=C(Nc1cccc(Cl)c1)c1ccc2c(c1)SC1=NS(=O)(=O)CCN12	none
Cc1cc(N/N=C/c2ccc(O)cc2)nc(NS(=O)(=O)c2ccccc2)n1	HP1b binding inh 71µM, JMJD2E inh inconclusive, L3MBTL1 block 32µM, PI5P4Ka inh -55, BAZ2B inh 79µM, JMJD2A Tudor inh 56µM
COc1ccc(Nc2nc3ccccc3nc2NS(=O)(=O)c2ccc(C)cc2)c(OC)c1	none (no result: JMJD2E inh, L3MBTL1 block, PI5P4Ka inh)
O=C(CC1N=C2c3ccccc3N=C(SCc3ccccc3Cl)N2C1=O)NCCc1ccccc1 (stereo unspecified)	none (no result: JMJD2E inh, L3MBTL1 block, PI5P4Ka inh)
O=C(Nc1ccccc1)c1sc2cc(C(F)(F)F)cnc2c1-c1cccs1	JMJD2E inh inconclusive, PI5P4Ka inh inconclusive, JMJD2A Tudor inh 28µM (no result: L3MBTL1 block)
Cc1oc2ccc(O)c(CN3CCOCC3)c2c1C(=O)c1ccc(Cl)cc1	none
COc1ccc(N2CCN(C(=O)c3cc(=O)c4ccc(C)cc4o3)CC2)cc1	BAZ2B inh inconclusive (no result: JMJD2E inh, L3MBTL1 block)
COc1ccc(-c2cn3nc(N4CCCC(C(=O)Nc5cc(C)ccc5C)C4)sc3n2)cc1 (stereo unspecified)	JMJD2A Tudor inh inconclusive (no result: JMJD2E inh, L3MBTL1 block, PI5P4Ka inh)
CC(=O)OCCCn1c(C)[n+](C)c2cc(Cl)c(Cl)cc21	JMJD2E inh inconclusive, JMJD2A Tudor inh 32µM
O=[N+]([O-])c1ccc(OCCN2CCCCCC2)cc1	HP1b binding inh inconclusive, JMJD2E inh inconclusive, BAZ2B inh 50µM, JMJD2A Tudor inh 2.8µM
COc1cc(C2C(C#N)=C(N)Oc3c2oc(CO)cc3=O)ccc1OC(C)C (stereo unspecified)	JMJD2E inh inconclusive, JMJD2A Tudor inh 16µM (no result: PI5P4Ka inh)
CCCCCn1c(N)c(-c2nc3ccccc3o2)c2c([N+](=O)[O-])nn(C)c(=O)c21	JMJD2E inh inconclusive, BAZ2B inh inconclusive, JMJD2A Tudor inh 45µM
COc1cccc(/C=N/NC(=O)C(C)n2nc(C)c([N+](=O)[O-])c2C)c1O (stereo unspecified)	JMJD2E inh 14µM
CSc1ccc(C2NN=C(c3ccccc3)S2)cc1 (stereo unspecified)	none (no result: JMJD2E inh, L3MBTL1 block, BAZ2B inh)
COCCn1c(=O)sc2ccccc2c1=O	JMJD2A Tudor inh 14µM
C=CCn1c(SCC(=O)N(CC)C2CCS(=O)(=O)C2)nc2ccccc2c1=O (stereo unspecified)	none (no result: L3MBTL1 block)
CC(C)Oc1ccccc1C1CC(=O)Nc2cc3c(cc21)OCO3 (stereo unspecified)	BAZ2B inh inconclusive, JMJD2A Tudor inh 56µM (no result: PI5P4Ka inh)
COc1ccc(NS(=O)(=O)c2ccc(C(=O)N3CCN(c4ccc(F)cc4)CC3)cc2)cc1	none (no result: JMJD2E inh, BAZ2B inh)
COc1ccccc1N1CCN(/N=C/C=C\c2ccco2)CC1	BAZ2B inh 50µM, JMJD2A Tudor inh 56µM
Cc1c(C(=O)OCC2CCCO2)[nH]c2c1C(=O)CC(c1ccc(N(C)C)cc1)C2 (stereo unspecified)	BAZ2B inh 45µM, JMJD2A Tudor inh 50µM
Fc1ccc(-c2ccc(CNCc3ccccn3)o2)cc1	BAZ2B inh 50µM, JMJD2A Tudor inh 50µM (no result: JMJD2E inh)
O=C1NC(=Nc2ccccc2)S/C1=C\c1cccnc1	PI5P4Ka inh inconclusive, JMJD2A Tudor inh inconclusive
COc1cc(CCC(=O)NNC(=O)c2ccc(C)cc2)cc(OC)c1OC	none
COC(=O)CCCN1C(=O)c2cccc3cccc(c23)C1=O	BAZ2B inh 44.7µM (no result: JMJD2E inh)
O=C(Nc1cccc2cccnc12)c1ccccc1[N+](=O)[O-]	none (no result: JMJD2E inh, L3MBTL1 block, PI5P4Ka inh)
CCc1cccc(NC(=O)CCc2nc3sc4c(c3c(=O)[nH]2)CCCC4)c1	L3MBTL1 block inconclusive, PI5P4Ka inh inconclusive, BAZ2B inh 71µM, JMJD2A Tudor inh inconclusive (no result: JMJD2E inh)
COCCn1nnnc1C(c1cccs1)N1CCN(c2cc(C)ccc2C)CC1 (stereo unspecified)	JMJD2A Tudor inh 79µM (no result: L3MBTL1 block, PI5P4Ka inh)
CCC(C)[C@H](NC(=O)OC(C)(C)C)C(=O)N/N=C/c1cccc2nccnc12 (stereo partly specified)	JMJD2E inh inconclusive (no result: L3MBTL1 block, PI5P4Ka inh)
COc1ccc(CNc2ccc3c(c2)ncn3-c2ccccc2OC)cc1	HP1b binding inh inconclusive, JMJD2E inh inconclusive, L3MBTL1 block inconclusive, BAZ2B inh 40µM, JMJD2A Tudor inh 28µM (no result: PI5P4Ka inh)
O=C(Nc1cccc(C(=O)OCc2cc(=O)n3c4c(sc3n2)CCCC4)c1)c1ccccc1	none (no result: JMJD2E inh, L3MBTL1 block, PI5P4Ka inh)
CCOC(=O)c1cc(-c2ccccc2)n(CCC(=O)NC2CCCCC2)c1C	none (no result: JMJD2E inh, L3MBTL1 block, PI5P4Ka inh)
O=c1[nH]c2ccc(NCc3ccc(-c4cccc(Cl)c4)o3)cc2[nH]1	none (no result: JMJD2E inh, L3MBTL1 block, PI5P4Ka inh)
Cc1nc2nc[nH]c2cc1Br	none
Cc1coc2c(C)c3oc(=O)c(CCC(=O)NCCc4ccccc4)c(C)c3cc12	none (no result: JMJD2E inh, L3MBTL1 block, PI5P4Ka inh)
O=[N+]([O-])c1ccc(O)c(/C=N/n2c(-c3ccccc3)n[nH]c2=S)c1	JMJD2A Tudor inh 5.62µM (no result: JMJD2E inh)
CC1=C(C(=O)OCc2ccccc2)C(c2ccc(Br)cc2)NC(=O)N1CCCC(=O)O (stereo unspecified)	PI5P4Ka inh -80 (no result: JMJD2E inh)
CC(Oc1ccccc1)C(=O)Nc1nnc(S(=O)(=O)N2CCCCCC2)s1 (stereo unspecified)	BAZ2B inh 1.8µM!, JMJD2A Tudor inh 8.9µM! (no result: JMJD2E inh)
COc1ccc(NC(=O)NC2CCCCCCC2)cc1	none (no result: JMJD2E inh, L3MBTL1 block)
C#CCOCCOCCOCCNc1nc(N2CCN(C(=O)[C@H](CCC(=O)O)n3cc(C(N)CO)nn3)CC2)nc(N2CCN(C(=O)[C@H](Cc3cc4ccccc4[nH]3)n3cc(C(N)[C@H](C)CC)nn3)CC2)n1 (stereo partly specified)	L3MBTL1 block inconclusive, BAZ2B inh 50.1µM, JMJD2A Tudor inh 44.7µM

Compound activity as filed in PubChem BioAssay.
